Laboratory results as given in PubChem BioAssay (NCATS).
Records with an inconclusive call do not appear. Activity calls are given as the source filed them. Unless noted, the call rests on the fitted dose curve; in most records, active means well fitted curve in the direction sought with a large enough effect; inconclusive means small, poorly fitted or top-dose-only effect, or another doubt; inactive means no such curve, though single readings can be large; an effect the other way counts as inactive or inconclusive.

Columns and labels:
[1] = Cell Viability - MRC5 (AID 434; calls by dose curve;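 further: potency means the concentration at half of the fitted maximal effect; potency reflects cytotoxicity seen as loss of intracellular ATP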); conditions: MRC5 lung fibroblast viability, qHTS
How it was run: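 MRC5 normal human lung fibroblasts, 1500 cells/well, exposed to compound for 40 hr at 37 C. Cellular ATP was read by CellTiter-Glo luminescence; data normalized to DMSO and 100 uM tamoxifen, with AC50 from Hill fits.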

[2] = Cell Viability - HUV-EC-C (AID 542); conditions: HUV-EC-C endothelial cell viability, qHTS; series mostly up to 92.2 µM; further: on the % scale 0 is the no-effect control and ±100 the full control effect; nearly all actives have a fitted effect of over 35% in size
How it was run: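 HUV-EC-C human vascular endothelial cells, 1000/well, exposed to compound for 40 hr at 37 °C in complete medium. Intracellular ATP was read by CellTiter-Glo luminescence. AC50 came from Hill-equation fits of concentration-response data.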

[3] = Cellular Toxicity (caspase-3) HepG2 (AID 654); conditions: HepG2 caspase-3 activation, luminescence; series mostly up to 92.2 µM;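 further: cells exposed to compound for 16 hours before reading; 0% = DMSO alone and 100% = caspase signal from 100 µM tamoxifen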
How it was run: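 HepG2 cells (1500/well) were treated 16 h at 37 °C in complete medium, then caspase 3/7 activity was read by Caspase-Glo luminescence. Data were normalized to DMSO and 100 uM tamoxifen; AC50 came from Hill-equation fits of qHTS concentration-response.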

[4] = Cellular Toxicity (caspase-3) HUV-EC-C (AID 656); conditions: HUV-EC-C cells, caspase-3 activation (apoptosis); series mostly up to 92.2 µM
How it was run: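 qHTS; HUV-EC-C, 1000 cells/well; 5 hr settle, 16 hr cmpd, 37°C; Caspase-Glo 3/7, 20 min RT; luminescence. Norm: DMSO = 0%, tamoxifen 100 uM = 100%. Hill-fit AC50.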

[5] = Cellular Toxicity (caspase-3) SHSY5Y (AID 657); conditions: SH-SY5Y caspase-3 activation; series mostly up to 91.7 µM
How it was run: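 qHTS, SH-SY5Y, 1500 cells/well, 5 h pre-incubation 37 °C; compound 16 h 37 °C; Caspase-Glo 3/7 1 h RT; luminescence. Norm.: DMSO = 0, 10 uM staurosporine = 100%. Hill fit → AC50.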

[6] = Cellular Toxicity (caspase-3) Mesangial (AID 660); conditions: mesangial cells, normalized: DMSO 0%, 100 µM tamoxifen 100%; series mostly up to 91.7 µM
How it was run: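 Human renal glomerular mesangial cells, 1000/well, 5 h at 37 C before 16 h compound treatment. Caspase-Glo 3/7 luminescence after 20 min; normalized to DMSO and 100 uM tamoxifen, AC50 from Hill fit.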

[7] = Cellular Toxicity (caspase-3) SK-N-SH (AID 661); conditions: SK-N-SH caspase-3 activation, qHTS, DMSO as zero, staurosporine as full; series mostly up to 91.7 µM
How it was run: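 Human SK-N-SH neuroblastoma cells, 1500/well, were exposed to compounds for 16 hours at 37 °C. Caspase-Glo 3/7 luminescence was normalized to DMSO (basal) and 10 uM staurosporine (100%), and AC50 came from a Hill fit.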

[8] = Cellular Toxicity (caspase-3) H-4-II-E (AID 663); conditions: H-4-II-E rat hepatoma; Potency: caspase-3 activation; series mostly up to 92.2 µM;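 further: cells exposed to compound for 16 hr before readout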
How it was run: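 Rat hepatoma H-4-II-E cells (1500/well) plated 5 hr, then exposed to compound titrations for 16 hr at 37 °C. Caspase-Glo 3/7 luminescence read after 20 min at RT; data normalized to DMSO and 100 uM tamoxifen, AC50 from Hill fits.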

[9] = Cellular Toxicity (caspase-3) N2a (AID 665); conditions: N2a cells, luminescence, normalized: DMSO 0%, 10 µM staurosporine 100%; series mostly up to 92.2 µM;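 further: compound exposure lasted 16 h at 37 °C before readout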
How it was run: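 Mouse N2a neuroblastoma cells, 1500 per well, treated 16 h at 37 °C in complete medium; caspase-3/7 activity by Caspase-Glo luminescence after 1 h. Normalized to DMSO and 10 uM staurosporine; AC50 from Hill fits.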

[10] = Cellular Toxicity (caspase-3) NIH 3T3 (AID 666); conditions: NIH 3T3 caspase-3 activation, apoptosis/toxicity, 0% DMSO, 100% is 100 µM tamoxifen; series mostly up to 92.2 µM;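 further: caspase signal read after 16 h compound exposure; 0% = DMSO basal and 100% = 100 µM tamoxifen stimulation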
How it was run: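 Mouse NIH 3T3 fibroblasts (1000/well) treated 16 h at 37 C; caspase-3/7 activity measured by Caspase-Glo 3/7 luminescence after 20 min. Normalized to DMSO and 100 uM tamoxifen; AC50 from Hill fits.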

[11] = Cellular Toxicity (caspase-3) Renal Proximal Tubule (AID 667); conditions: renal proximal tubule cells, primary cells freshly taken from rat; Potency: caspase-3 activation; series mostly up to 91.7 µM;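 further: cells exposed to compound for 16 hours at 37 °C before detection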
How it was run: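 AC50 derived by standard Hill fit of concentration-response data, normalized between DMSO basal and 10 uM staurosporine as 100% stimulation. Cells: primary rat kidney proximal tubule, 16 h treatment at 37 °C.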

[12] = MultiTox-Fluor Cytotoxicity Assay - LYMP1-001 - Dead Cells (AID 946); conditions: LYMP1-001 lymphoblastoid cells, dead-cell protease fluorescence; series mostly up to 92.2 µM;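 further: 0% = DMSO and 100% = tetraoctylammonium bromide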
How it was run: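 LYMP1-001 lymphoblastoid cells (2500/well) treated 16 h at 37 C. Dead-cell protease cleavage of bis-AAF-R110 read at Ex/Em 485/520. Normalized to DMSO and 15 uM tetraoctylammonium bromide; AC50 from Hill fits.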

[13] = MultiTox-Fluor Cytotoxicity Assay - LYMP1-003 - Dead Cells (AID 961); conditions: LYMP1-003 lymphoblastoid cells, dead-cell protease fluorescence; series mostly up to 92.2 µM;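 further: 0% = DMSO and 100% = tetraoctylammonium bromide; nearly all actives have a fitted effect of over 70% in size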
How it was run: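 LYMP1-003 human lymphoblastoid cells (2500/well) exposed to compound 16 h at 37 C in complete medium; dead-cell protease read with bis-AAF-R110 fluorescence (Ex/Em 485/520) after 60 min at room temperature. Normalized to DMSO and 15 uM tetraoctylammonium bromide; AC50 from Hill fit.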

[14] = MultiTox-Fluor Cytotoxicity Assay - LYMP1-003 - Live Cells (AID 962); conditions: LYMP1-003 lymphoblastoid cells, MultiTox-Fluor live-cell protease fluorescence; series mostly up to 92.2 µM;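 further: 0% = DMSO only and full loss = 92 µM tetraoctylammonium bromide; cytotoxic hits lower the live-cell protease signal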
How it was run: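 LYMP1-003 lymphoblastoid cells, 2500/well in complete medium, treated 16 h at 37 C; live-cell protease cleavage of GF-AFC read by fluorescence (Ex/Em 405/510) after 60 min reagent; AC50 from Hill fits of concentration-response.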

[15] = Cell Viability - LYMP1-003 - Assay at 24 hr (AID 963); conditions: LYMP1-003 lymphoblastoid cell viability; series mostly up to 92.2 µM;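 further: plate controls were DMSO only for no effect and tetraoctylammonium bromide positive control for full effect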
How it was run: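 Human lymphoblastoid LYMP1-003 cells, 2500/well, treated 24 h at 37 C in complete medium. Viability read as intracellular ATP by CellTiter-Glo luminescence after 30 min at room temperature; AC50 from Hill-equation fits of qHTS concentration-response.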

[16] = Cell Viability - LYMP1-002 - Assay at 24 hr (AID 993); conditions: LYMP1-002 lymphoblastoid cells viability; series mostly up to 92.2 µM; further: on the % scale 0 is the no-effect control and ±100 the full control effect
How it was run: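 Human lymphoblastoid LYMP1-002 cells (2500/well) treated 24 h at 37 °C; viability as intracellular ATP by CellTiter-Glo luminescence. Tetraoctylammonium bromide as positive control; AC50 from Hill-equation fits of qHTS concentration-response.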

[17] = qHTS Assay for Identification of Small Molecule Inducers of Hypoxia Response (AID 2120; active means well fitted curve in the direction sought with a large enough effect in the signal ratio, with a control signal flat, not every such curve was filed as active; the % refers to the signal ratio; further: 0% is about no effect); conditions: hypoxia response reporter cells, beta-lactamase ratio readout; series mostly up to 104 µM
How it was run: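 HRE-bla ME-180 cells in Opti-MEM with 0.5% dialyzed FBS, pre-plated 4-5 h, then compound titration for 17 h at 37 degrees Celsius. CCF4 loaded 2.5 h at room temperature; 460/530 nm ratio gave %Activity and AC50 for induction.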

[18] = molecular target: Peroxisome proliferator-activated receptor alpha (Homo sapiens) (UniProt Q07869); assay: qHTS assay for small molecule agonists of the peroxisome proliferator-activated receptor alpha (PPARalpha) signaling pathway (AID 651778); conditions: PathHunter PPARalpha complementation, chemiluminescence, 6 h; max response: hits give high values; further: % of control where 0% means no effect
How it was run: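 Enzyme-fragment complementation assay in which ligand-bound PPARalpha translocates and forms an active enzyme that generates chemiluminescence. Cells were plated overnight, exposed to compound for 6 hr at 37 C, and then given detection reagent for 60 min at room temperature.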

[19] = qHTS assay for small molecule agonists of the antioxidant response element (ARE) signaling pathway measured by Nrf2-dependant transcriptional activity - cell viability counter screen (AID 720653; active means well fitted curve in the direction sought with a large enough effect in the repeat runs; an effect the other way counts as inactive or inconclusive; further: on the % scale 0 is the no-effect control and ±100 the full control effect); conditions: ARE-bla HepG2 viability, CellTiter-Glo ATP luminescence, 16 h; max response: hits give low values
How it was run: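 ARE-bla HepG2 cells treated with compounds for 16 h at 37C; this counter screen measures viability as intracellular ATP by CellTiter-Glo luminescence after 30 min at room temperature.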

[20] = qHTS assay for cell viability of the p53RE-bla HCT-116 cell line (AID 743292); conditions: p53RE-bla HCT-116 viability, ATP luminescence, 16 h; series mostly up to 95 µM; further: on the % scale 0 is the no-effect control and ±100 the full control effect; nearly all actives have a fitted effect of over 55% in size
How it was run: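 ATP-based luminescent viability (CellTiter-Glo, 30 min RT) after 16 h compound treatment at 37 C of p53RE-bla HCT-116 cells, seeded at 4,000 cells/well and rested 5 h before dosing.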

Peroxisome proliferator-activated receptor alpha (Homo sapiens), sequence (Q07869 whole entry, looked up, the tested form may be a part): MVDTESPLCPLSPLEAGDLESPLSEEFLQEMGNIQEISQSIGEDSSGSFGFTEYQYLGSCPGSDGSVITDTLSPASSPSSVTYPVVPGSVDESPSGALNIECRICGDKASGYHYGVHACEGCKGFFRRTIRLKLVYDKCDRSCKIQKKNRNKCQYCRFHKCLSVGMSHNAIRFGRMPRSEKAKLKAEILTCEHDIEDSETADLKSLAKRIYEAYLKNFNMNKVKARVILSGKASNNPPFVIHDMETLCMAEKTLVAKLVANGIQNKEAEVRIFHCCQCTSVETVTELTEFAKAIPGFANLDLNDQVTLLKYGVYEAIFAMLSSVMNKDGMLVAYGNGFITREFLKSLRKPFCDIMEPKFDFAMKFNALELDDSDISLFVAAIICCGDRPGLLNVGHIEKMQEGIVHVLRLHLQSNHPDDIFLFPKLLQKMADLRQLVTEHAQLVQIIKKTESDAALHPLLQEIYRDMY

Cc1ccc(N)cc1[N+](=O)[O-]
inactive: Potency [1] > 92 µM | Potency [2] | Potency [3] | Potency [4] | Potency [5] | outcome [6] | outcome [7] | Potency [8] | outcome [9] | outcome [10] | Potency [11] | Potency [12] | Potency [13] | Potency [14] | Potency [15] | Potency [16] | Potency [17] | max response [18] -0.223% | max response [19] -10.7% | Potency [20]

Cc1ccc2ccc3cccc4ccc1c2c34
inactive: Potency [1] > 92 µM | Potency [2] | Potency [3] | Potency [4] | Potency [5] | outcome [6] | outcome [7] | Potency [8] | outcome [9] | outcome [10] | Potency [11] | Potency [12] | Potency [13] | Potency [14] | Potency [15] | Potency [16] | Potency [17] | max response [18] -2.03% | max response [19] 2.48% | Potency [20]

Cc1c(N)cccc1Cl
inactive: Potency [1] > 92 µM | Potency [2] | Potency [3] | Potency [4] | Potency [5] | outcome [6] | outcome [7] | Potency [8] | outcome [9] | outcome [10] | Potency [11] | Potency [12] | Potency [13] | Potency [14] | Potency [15] | Potency [16] | Potency [17] | max response [18] -2.61% | max response [19] -6.28% | Potency [20]

Cc1cccnc1
inactive: Potency [1] > 92 µM | Potency [2] | Potency [3] | Potency [4] | Potency [5] | outcome [6] | outcome [7] | Potency [8] | outcome [9] | outcome [10] | Potency [11] | Potency [12] | Potency [13] | Potency [14] | Potency [15] | Potency [16] | Potency [17] | max response [18] -1.1% | max response [19] -3.56% | Potency [20]

CCNC(=S)NCC
inactive: Potency [1] > 92 µM | Potency [2] | Potency [3] | Potency [4] | Potency [5] | outcome [6] | outcome [7] | Potency [8] | outcome [9] | outcome [10] | Potency [11] | Potency [12] | Potency [13] | Potency [14] | Potency [15] | Potency [16] | Potency [17] | max response [18] -2.88% | max response [19] -3.61% | Potency [20]

c1ccc(COCc2ccccc2)cc1
inactive: Potency [1] > 92 µM | Potency [2] | Potency [3] | Potency [4] | Potency [5] | outcome [6] | outcome [7] | Potency [8] | outcome [9] | outcome [10] | Potency [11] | Potency [12] | Potency [13] | Potency [14] | Potency [15] | Potency [16] | Potency [17] | max response [18] -3.88% | max response [19] 3.34% | Potency [20]
